Laboratory results reported in the OligoGym collection.

Molecular target: YWHAG
Experiment: pooled miR-30 sensor sort-seq; sequence = guide strand
Conditions: shRNA
Further: reference of the scale not given here.

Sequence | sensor-assay potency score (higher = more potent)
TTAATACTGTCAACTAATCAGA | -0.755
TTCAGGTAGAACACTTTGCTCT | -0.452
TAAACCATAAGGATGAATGAGA | -0.514
TTACACTGTTCCATGTCTGTAG | 0.201
AATACCAGCACAGCTAGCCTGA | -0.754
TGAATCTACAGAACAGTCCAGA | 0.0332
TCCTTCTCTATCTTCTCCCGGT | -0.85
TTCTAAGTCTGTCAGTCTGGGA | -0.946
TTCGCTGTAGGCCTTCTCGGAG | -0.969

Molecular target: YY1AP1
Experiment: as above
Conditions: shRNA

Sequence | sensor-assay potency score (higher = more potent)
TGTCAAGAGCTGAACATGCTGC | -0.313
TTTGCTTCCTTTTCGTGTCGGA | 0.308
TTAAGACATATCCTGGTGCTAC | -0.46
TAGAAGGTACTTGTTGTCCTCA | 0.0643
TGTTCTCTGACAATCCTTCTTG | -0.0122
TTCCTCTGTAGCATCTTCAGGT | 0.0483
TTCAAACAGATCTTCCATCAGC | -0.176
TTCCATCTTGACAACTTCCTCT | 0.35
TTTAACCTTCTCTACCTCCTTC | 0.0131
TTTTTCTAGGCCTTGATCTGAG | -0.00665
TAAAGTTAGCTTGAGGCTCAGC | -0.69
ATGAACTTCCTTACACTGGGGT | 0.289
